The structures appear in SMILES notation. Values without a mark were called inactive. Inconclusive results are not listed. The source made the active and inactive calls. Unless noted, the call rests on the fitted dose curve.

Assay [1] is described as follows: Nuclear factor erythroid 2-related factor 2/antioxidant responsive element (Nrf2/ARE) small molecule agonists: luciferase reporter gene qHTS assay in human keratinocytes (AID 1919969). Further: nearly all actives have a fitted effect of over 35% in size. Further: potency means the concentration at half of the fitted maximal effect.
Assay [2] deals with Gonadotropin-releasing hormone receptor (Homo sapiens) (UniProt P30968). Briefly: Human gonadotropin-releasing hormone receptor (GnRHR) small molecule agonists, calcium flux assay in GnRHR-HEK293 cells (AID 1920063). Further: nearly all actives have a fitted effect of over 35% in size. Summed up:
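Compounds dissolved in DMSO are pin-transferred onto dye-loaded GnRHR-HEK293 cells, which were seeded 18 h before at 37 C/5% CO2. Calcium signal is read as fluorescence intensity at 1 s intervals for 3 min.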
A general note: Calcium assays in cells follow changes in intracellular calcium, usually with a dye or a luminescent sensor.

Assay [3] is described as follows: G protein-coupled receptor (GPCR) small molecule agonists, calcium flux assay: HEK293 wild type cell line counter screen (AID 1920065). Summed up: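 Tox21 10K compounds, 15 concentrations each in triplicate, pin-transferred in DMSO onto dye-loaded cells; kinetic read at 480/540 nm for 3 min, 1 s intervals.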
A short description of assay [4]: p53 small molecule agonists, cell-based qHTS assay with human liver microsomes (AID 1963577).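 Further: p53 response element beta-lactamase reporter cells with liver microsomes plus NADPH.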 Summed up:
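16 h, 37 C exposure of p53RE-bla cells to compounds with human liver microsomes and NADPH (0.5 mg/mL final each); detection via LiveBLAzer mixture, 2 h dark at room temperature.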
Background: qHTS replaces the single test concentration by a dilution series.

Assay [5] can be described thus: p53 small molecule agonists, cell-based qHTS assay with rat liver microsomes (AID 1963578). Summed up:
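With rat liver microsomes and NADPH present (0.5 mg/mL final each), p53RE-bla cells are treated with compound for 16 h at 37 C. LiveBLAzer detection mixture is then applied for 2 h at room temperature in the dark.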

A short description of assay [6]: p53 small molecule agonists, cell-based qHTS assay with human liver microsomes: qHTS cell viability counter screen (AID 1963579). Further: nearly all actives have a fitted effect of over 45% in size. Further: potency means the concentration at half of the fitted maximal effect. Summed up:
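In this multiplexed counter screen, the reporter plates were subsequently treated with CellTiter-Glo so that cell viability, reflected by luminescence, could be recorded for p53RE-bla cells dosed 16 h with compounds under microsomal activation (HLM and NADPH).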

Assay [7] in a line: p53 small molecule agonists, cell-based qHTS assay with rat liver microsomes: qHTS cell viability counter screen (AID 1963580). Further: nearly all actives have a fitted effect of over 45% in size. Summed up:
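Cytotoxicity counter screen: intracellular ATP measured by CellTiter-Glo luminescence in the same wells as the beta-lactamase reporter read, on HCT-116 p53RE-bla cells exposed 16 h at 37 C to compounds with rat liver microsomes and NADPH, each 0.5 mg/mL final.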

The nature of assay [8]: p53 small molecule agonists, cell-based qHTS assay (AID 1963582; active means well fitted activation curve with a large enough effect in the signal ratio in the repeat runs, not every such curve was filed as active; the % refers to the signal ratio). Summed up:
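16 h compound exposure (37 C) of p53 response element–bla cells, preceded by 5 h recovery at 37 C/5% CO2; read-out via LiveBLAzer B/G FRET substrate, 2 h RT, fluorescence intensity.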

Assay [9] addresses 5-hydroxytryptamine receptor 2A (Homo sapiens) (UniProt P28223). Briefly: 5-hydroxytryptamine receptor 2A (HTR2A) small molecule agonists, cell-based qHTS assay (AID 1963587). Further: nearly all actives have a fitted effect of over 30% in size. Further: potency means the concentration at half of the fitted maximal effect. Summed up:
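CHO cells stably expressing human HTR2A, plated 18 h, loaded with calcium dye 1 h at 37 C. Agonist mode: compounds added and intracellular calcium fluorescence recorded kinetically for 2 min at 1 sec intervals.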

In assay [10] the target is Muscarinic acetylcholine receptor M1 (Homo sapiens) (UniProt P11229). Kind of assay: Cholinergic receptor muscarinic 1 (CHRM1) small molecule antagonists, cell-based qHTS assay (AID 1963588). Further: nearly all actives have a fitted effect of over 40% in size. Summed up: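 Compounds were tested at 15 concentrations in three independent runs. Dye-loaded CHRM1-CHO cells were exposed 5 min at room temperature before stimulation by acetylcholine added at 50nM. Intracellular calcium was read kinetically on FDSS for 3 min.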
Sequence of Muscarinic acetylcholine receptor M1 (Homo sapiens) (P11229 whole entry, looked up): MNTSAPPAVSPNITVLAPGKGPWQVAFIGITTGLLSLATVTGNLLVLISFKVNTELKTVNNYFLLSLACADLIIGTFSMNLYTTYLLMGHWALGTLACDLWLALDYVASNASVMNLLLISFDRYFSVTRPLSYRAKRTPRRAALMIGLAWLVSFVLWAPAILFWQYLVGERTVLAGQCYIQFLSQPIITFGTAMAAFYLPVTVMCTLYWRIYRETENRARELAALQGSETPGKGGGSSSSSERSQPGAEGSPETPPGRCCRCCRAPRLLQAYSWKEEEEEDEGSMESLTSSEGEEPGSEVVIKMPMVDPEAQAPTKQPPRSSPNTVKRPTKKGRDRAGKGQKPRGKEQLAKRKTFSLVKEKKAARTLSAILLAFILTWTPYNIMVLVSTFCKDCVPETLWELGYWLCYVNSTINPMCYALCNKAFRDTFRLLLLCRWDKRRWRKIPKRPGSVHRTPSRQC

For assay [11] the target is unchanged. Kind of assay: Cholinergic receptor muscarinic 1 (CHRM1) small molecule agonists, cell-based qHTS assay (AID 1963589). Further: nearly all actives have a fitted effect of over 35% in size. Summed up: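 Homogeneous fluorescence calcium flux, agonist mode. Human M1-expressing CHO cells; compound dosed at 15 concentrations, three independent runs; signal sampled every 1 sec.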
A short description of assay [12]: cAMP Responsive Elements (CRE) small molecule agonists, cell-based qHTS assay (AID 1963590). Summed up: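 HEK 293T cells stably bearing CRE-bla were plated at 2,000 cells per well and rested 18 h. Compounds, positive controls or DMSO were added for 3 h at 37 C. LiveBLAzer B/G substrate was then loaded for 2 h at room temperature.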
The target of assay [13] is Beta-2 adrenergic receptor (Homo sapiens) (UniProt P07550). Kind of assay: Adrenergic beta2 receptor (ADRB2) small molecule antagonists, cell-based qHTS assay (AID 1963592). Further: series mostly up to about 92 µM; nearly all actives have a fitted effect of over 50% in size. Summed up:
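Assay format: CHO-ADRB2 cells, 18-20hr seeding at 37C/5% CO2, then compound plus 1nM isoproterenol agonist mix for 0.5hr RT. Homogeneous time-resolved fluorescence cAMP detection after 1hr, expressed as 665/615 nm ratio.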

Assay [14] has the same target. Briefly: Adrenergic beta2 receptor (ADRB2) small molecule agonists, cell-based qHTS assay (AID 1963593).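 Further: CHO cells stably overexpressing human ADRB2.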 Summed up: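 CHO cells stably over-expressing ADRB2 were plated overnight at 37C, then dosed with compounds plus a stimulation mix containing 100uM IBMX and 25uM Ro-20-1724 for 0.5hr at room temperature. cAMP was measured by HTRF competition, 1hr.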
The target of assay [15] is D(2) dopamine receptor (Homo sapiens) (UniProt P14416). Kind of assay: Dopamine D2 receptor (DRD2) small molecule agonists, cell-based qHTS assay (AID 1963594). Further: nearly all actives have a fitted effect of over 35% in size. Summed up: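 HEK293 cells stably expressing human DRD2, pre-treated with PDE inhibitor Ro20-1724 (0.1 mM final) and compound 10 min at room temperature, then stimulated with NKH477 (200nM […]) for 30 min. cAMP read by HTRF (665/620 nm).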
Sequence of D(2) dopamine receptor (Homo sapiens) (P14416 whole entry, looked up): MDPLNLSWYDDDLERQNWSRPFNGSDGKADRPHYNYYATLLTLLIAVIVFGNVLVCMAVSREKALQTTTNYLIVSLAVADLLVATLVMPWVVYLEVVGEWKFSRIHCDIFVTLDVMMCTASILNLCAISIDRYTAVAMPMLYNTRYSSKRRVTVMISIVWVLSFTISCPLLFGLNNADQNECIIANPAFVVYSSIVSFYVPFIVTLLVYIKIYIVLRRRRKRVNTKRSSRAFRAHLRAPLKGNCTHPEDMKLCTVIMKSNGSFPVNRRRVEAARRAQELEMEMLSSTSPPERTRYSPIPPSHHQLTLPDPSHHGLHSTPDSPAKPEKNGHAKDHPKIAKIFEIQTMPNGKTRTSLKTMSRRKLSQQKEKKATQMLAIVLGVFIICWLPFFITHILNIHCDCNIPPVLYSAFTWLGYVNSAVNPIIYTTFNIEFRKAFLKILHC

Assay [16] has the same target. Kind of assay: Dopamine D2 receptor (DRD2) small molecule antagonists, cell-based qHTS assay (AID 1963595; active means well fitted inhibition curve with a large enough effect in the signal ratio in the repeat runs, with a control signal flat; the % refers to the signal ratio). Summed up:
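HEK293 cells stably expressing DRD2, preincubated with 0.1 mM Ro20-1724 and compounds 10 min, were stimulated with 200 nM NKH477 plus 12 nM quinpirole for 30 min at room temperature; cAMP measured by HTRF (665/620 nm).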

The target of assay [17] is KiSS-1 receptor (Homo sapiens) (UniProt Q969F8). Briefly: Human kisspeptin (KISS1R) small molecule agonists, calcium flux assay in KISS1R-HEK293 cells (AID 1920064; active means well fitted activation curve with a large enough effect in the repeat runs). Summed up:
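Cell line: HEK293, stable human KISS1R. Dye loading 1 h at 37 C after 18 h culture. Read: kinetic fluorescence, 480/540 nm, 3 min at 1 s intervals.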

The nature of assay [18]: p53 small molecule agonists, cell-based qHTS assay: qHTS cell viability counter screen (AID 1963581). Further: nearly all actives have a fitted effect of over 45% in size. Summed up: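 ATP content measured by luminescence in HCT-116 p53RE-bla cells treated 16 h at 37 C, same wells as the reporter screen.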
The target in assay [19] is 5-hydroxytryptamine receptor 2A (Homo sapiens) (UniProt P28223). Kind of assay: 5-hydroxytryptamine receptor 2A (HTR2A) small molecule antagonists, cell-based qHTS assay (AID 1963586). Further: nearly all actives have a fitted effect of over 45% in size. Further: potency means the concentration at half of the fitted maximal effect. Summed up: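 CHO cells stably expressing human HTR2A were plated for 18 h at 37 C, then loaded with calcium dye for 1 h. Compounds were preincubated 5 min at room temperature before DOI (4 nM solution) was added. Kinetic fluorescence was read for 3 min.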
Sequence of 5-hydroxytryptamine receptor 2A (Homo sapiens) (P28223 whole entry, looked up): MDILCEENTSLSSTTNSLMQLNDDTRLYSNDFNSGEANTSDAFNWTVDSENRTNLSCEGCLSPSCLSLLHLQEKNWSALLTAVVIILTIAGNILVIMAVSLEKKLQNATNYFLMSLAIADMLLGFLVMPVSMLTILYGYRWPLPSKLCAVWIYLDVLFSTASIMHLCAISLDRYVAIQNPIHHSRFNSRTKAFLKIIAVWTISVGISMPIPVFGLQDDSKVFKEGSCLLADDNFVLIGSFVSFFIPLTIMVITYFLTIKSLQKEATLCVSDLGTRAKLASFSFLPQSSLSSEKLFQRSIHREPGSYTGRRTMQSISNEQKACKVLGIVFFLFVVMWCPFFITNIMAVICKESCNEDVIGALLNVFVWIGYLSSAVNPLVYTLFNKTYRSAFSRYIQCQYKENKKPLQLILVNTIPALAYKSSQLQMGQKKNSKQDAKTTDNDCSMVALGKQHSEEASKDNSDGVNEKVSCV

Assay [20] can be described thus: cAMP Responsive Elements (CRE) small molecule antagonists, cell-based qHTS assay (AID 1963591; active means well fitted inhibition curve with a large enough effect in the signal ratio in the repeat runs, not every such curve was filed as active; the % refers to the signal ratio; further: potency means the concentration at half of the fitted maximal effect). Summed up:
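First, CRE-bla HEK293T cells settled 18 h at 37 C. Next, compound and 0.25 uM final NKH477 were applied for 3 h. Last, LiveBLAzer B/G substrate was loaded for 2 h at room temperature.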

Sequence of KiSS-1 receptor (Homo sapiens) (Q969F8 whole entry, looked up): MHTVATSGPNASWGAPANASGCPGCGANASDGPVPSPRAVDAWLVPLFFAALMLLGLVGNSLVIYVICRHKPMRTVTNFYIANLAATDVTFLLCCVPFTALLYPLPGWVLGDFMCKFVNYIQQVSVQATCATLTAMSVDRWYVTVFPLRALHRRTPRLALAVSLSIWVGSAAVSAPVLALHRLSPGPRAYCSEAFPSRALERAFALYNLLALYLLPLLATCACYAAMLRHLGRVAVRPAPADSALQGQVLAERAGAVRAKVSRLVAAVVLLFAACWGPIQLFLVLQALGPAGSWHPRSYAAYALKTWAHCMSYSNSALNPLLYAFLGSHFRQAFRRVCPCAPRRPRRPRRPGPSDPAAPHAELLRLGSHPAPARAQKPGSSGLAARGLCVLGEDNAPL
Sequence of Beta-2 adrenergic receptor (Homo sapiens) (P07550 whole entry, looked up): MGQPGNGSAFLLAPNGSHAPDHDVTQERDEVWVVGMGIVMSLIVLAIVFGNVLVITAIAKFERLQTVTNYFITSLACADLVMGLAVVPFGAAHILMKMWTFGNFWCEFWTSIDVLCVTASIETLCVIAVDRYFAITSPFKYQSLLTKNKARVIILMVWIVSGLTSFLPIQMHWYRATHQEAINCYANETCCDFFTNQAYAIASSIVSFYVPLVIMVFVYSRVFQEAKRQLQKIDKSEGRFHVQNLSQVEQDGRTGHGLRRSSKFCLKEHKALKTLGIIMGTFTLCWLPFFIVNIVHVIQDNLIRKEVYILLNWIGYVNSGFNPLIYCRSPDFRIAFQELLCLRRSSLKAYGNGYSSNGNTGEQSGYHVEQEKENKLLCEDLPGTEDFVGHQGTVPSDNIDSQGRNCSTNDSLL
Sequence of Gonadotropin-releasing hormone receptor (Homo sapiens) (P30968 whole entry, looked up): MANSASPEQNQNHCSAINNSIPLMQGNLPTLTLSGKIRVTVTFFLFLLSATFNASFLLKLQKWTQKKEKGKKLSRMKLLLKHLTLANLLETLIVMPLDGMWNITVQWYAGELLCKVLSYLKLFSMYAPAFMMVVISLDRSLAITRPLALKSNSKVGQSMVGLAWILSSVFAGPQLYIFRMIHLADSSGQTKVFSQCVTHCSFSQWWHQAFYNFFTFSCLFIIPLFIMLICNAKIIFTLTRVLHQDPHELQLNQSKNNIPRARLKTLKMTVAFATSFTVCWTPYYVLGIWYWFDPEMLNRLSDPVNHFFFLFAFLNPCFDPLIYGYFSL

As to `CCCCCCCCCCCCCCOS(=O)(=O)O`, the Potency result in [1], in assay [2], in [3], in assay [4], in assay [5] and in assay [6] was “inactive” each time. The Potency result in [7], in assay [8], in assay [10], in assay [11], in assay [12] and in assay [13] was “inactive” each time. The Potency result in assay [14], in assay [15] and in [16] was “inactive” throughout. Moreover, in assay [9], the Potency was 43.6 µM (active).
As for `CCN(CC)CCOC(=O)C1(C2CCCCC2)CCCCC1`, the Potency entry in [1], in [17], in assay [6] and in [13] was “inactive” in each case.
Take `CC(O)C#CC(C)O` (stereo not drawn): the Potency in assay [1] is 21.5 µM (active). The Potency result in assay [17], in [3], in assay [4], in assay [5], in assay [7] and in assay [18] was “inactive” each time. The Potency result in assay [19], in assay [9], in assay [10], in assay [11], in [12] and in assay [20] was “inactive” throughout. Besides, the Potency result in assay [13], in assay [15] and in assay [16] was “inactive” throughout.
In the case of `C=CC(=O)OCC1CC2CC1C1CCC(COC(=O)C=C)C21` (stereo not drawn), the Potency is 24.3 µM (active) in assay [1] and 40.8 µM (active) in assay [6]. Also, the Potency result in assay [17], in assay [3], in assay [7], in [19], in assay [9] and in assay [10] was “inactive” throughout. The Potency result in [11], in [13], in assay [14], in assay [15] and in assay [16] was “inactive” each time.
As to `CC[C@@]1(O)C(=O)OCc2c1cc1n(c2=O)Cc2cc3c(CN(C)C)c(O)ccc3nc2-1`, the Potency entry in [1], in assay [17], in [7], in [14], in assay [15] and in assay [16] was “inactive” in each case.
Turning to `C[C@]12CC[C@@H]3c4ccc(O)cc4CC[C@H]3[C@@H]1CC[C@@H]2OC(=O)CCC1CCCC1`, the Potency result in [1], in assay [17], in assay [3], in assay [4], in [5] and in assay [18] was “inactive” each time. Further, the Potency entry in assay [8], in assay [19], in assay [9], in assay [10], in [11] and in assay [12] was “inactive” throughout. In addition, the Potency result in [20], in assay [13], in assay [14], in [15] and in assay [16] was “inactive” throughout.
Take `CCC(CN)=C(c1ccccc1)c1ccccc1`: the Potency result in assay [1], in assay [17], in assay [4], in assay [5], in [6] and in assay [7] was “inactive” in each case. Also, the Potency result in assay [18], in [8], in assay [11], in [13], in assay [15] and in assay [16] was “inactive” in each case. Besides, the Potency in assay [9] was 23.9 µM (active).
For `NS(=O)(=O)c1cc2c(cc1Cl)NC(CSCc1ccccc1)=NS2(=O)=O`, the Potency entry in [1], in assay [3], in assay [4], in [5], in [6] and in assay [7] was “inactive” in each case. Also, the Potency result in [18], in [8], in assay [9], in assay [10], in [11] and in assay [12] was “inactive” each time. For the same compound, the Potency result in assay [20], in [13], in [15] and in assay [16] was “inactive” in each case.
`C1CCC(C(CC2CCCCN2)C2CCCCC2)CC1` (stereo not drawn): the Potency entry in assay [1], in assay [17], in assay [3], in assay [4], in assay [5] and in [7] was “inactive” in each case. Besides, the Potency result in assay [8] and in [15] was “inactive” in each case. The Potency in [20] was 29.8 µM (active).
Take `O=C(/C=C/c1ccccc1)NCCO`: the Potency result in [1], in [17], in assay [6], in [7], in [18] and in assay [19] was “inactive” throughout. Also, the Potency result in [10], in assay [11], in assay [12], in [20], in assay [13] and in [14] was “inactive” in each case. Besides, the Potency entry in assay [15] was “inactive”. The Potency in assay [9] is 21.3 µM (active).
Consider `O=[N+]([O-])c1cccc(Cl)c1Cl`, for which the Potency entry in assay [1], in assay [17], in assay [3], in assay [6], in [7] and in assay [18] was “inactive” throughout. Besides, the Potency result in assay [19], in assay [9], in assay [10], in assay [11], in assay [12] and in assay [20] was “inactive” in each case. Further, the Potency entry in assay [13], in assay [14], in [15] and in assay [16] was “inactive” in each case.
In the case of `C#C[C@]1(OC(C)=O)CC[C@H]2[C@@H]3CCC4=C/C(=N/O)CC[C@@H]4[C@H]3CC[C@@]21CC`, the Potency entry in [1], in assay [17], in [3], in assay [5], in assay [6] and in assay [7] was “inactive” in each case. For the same compound, the Potency entry in [18], in assay [19], in assay [9], in [11], in assay [20] and in assay [15] was “inactive” each time.
On to `CCCc1ncc(C[n+]2ccccc2C)c(N)n1`, for which the Potency result in [1], in assay [17], in assay [4], in [5], in assay [7] and in assay [18] was “inactive” in each case. Besides, the Potency entry in assay [8], in assay [19], in assay [10], in assay [11], in [12] and in [20] was “inactive” in each case. Further, in assay [15], the Potency result is “inactive”.
Take `Oc1ccc(-c2ccccc2)c(Cl)c1`: the Potency in assay [1] is 54.5 µM (active); in assay [19], 26.5 µM (active). Further, the Potency entry in assay [17], in [4], in [5], in assay [7], in [18] and in [8] was “inactive” each time. In addition, the Potency result in [10], in [11], in assay [13], in assay [15] and in [16] was “inactive” in each case.

(Values after PubChem BioAssay (Tox21).)
